# Compounds with a hit are over-represented: about 0.75% of the library has one in this group of screens.
# Mtb hypoxia inh – PubChem AID 1159583 | M. tuberculosis hypoxia-regulated fluorescent reporter, fluorescence | fluorescence inhibition, % (test concentration not listed) | 300,000 compounds, 0.1% hits; in the data active = fluorescence inhibition mostly above about 23%, no sharp cut-off; inactive = mostly below about 17%
# TcdB inh – TcdB glycohydrolase inhibitors, primary screen, biochemical, single point, plate reader; Toxin B (Clostridioides difficile), P18177; TcdB glycohydrolase enzymatic assay; inhibition, % at 9.99 µM; 350,000 compounds, 0.24% hits; in the data active = inhibition above about 10%
# Target sequence (P18177 whole entry, looked up): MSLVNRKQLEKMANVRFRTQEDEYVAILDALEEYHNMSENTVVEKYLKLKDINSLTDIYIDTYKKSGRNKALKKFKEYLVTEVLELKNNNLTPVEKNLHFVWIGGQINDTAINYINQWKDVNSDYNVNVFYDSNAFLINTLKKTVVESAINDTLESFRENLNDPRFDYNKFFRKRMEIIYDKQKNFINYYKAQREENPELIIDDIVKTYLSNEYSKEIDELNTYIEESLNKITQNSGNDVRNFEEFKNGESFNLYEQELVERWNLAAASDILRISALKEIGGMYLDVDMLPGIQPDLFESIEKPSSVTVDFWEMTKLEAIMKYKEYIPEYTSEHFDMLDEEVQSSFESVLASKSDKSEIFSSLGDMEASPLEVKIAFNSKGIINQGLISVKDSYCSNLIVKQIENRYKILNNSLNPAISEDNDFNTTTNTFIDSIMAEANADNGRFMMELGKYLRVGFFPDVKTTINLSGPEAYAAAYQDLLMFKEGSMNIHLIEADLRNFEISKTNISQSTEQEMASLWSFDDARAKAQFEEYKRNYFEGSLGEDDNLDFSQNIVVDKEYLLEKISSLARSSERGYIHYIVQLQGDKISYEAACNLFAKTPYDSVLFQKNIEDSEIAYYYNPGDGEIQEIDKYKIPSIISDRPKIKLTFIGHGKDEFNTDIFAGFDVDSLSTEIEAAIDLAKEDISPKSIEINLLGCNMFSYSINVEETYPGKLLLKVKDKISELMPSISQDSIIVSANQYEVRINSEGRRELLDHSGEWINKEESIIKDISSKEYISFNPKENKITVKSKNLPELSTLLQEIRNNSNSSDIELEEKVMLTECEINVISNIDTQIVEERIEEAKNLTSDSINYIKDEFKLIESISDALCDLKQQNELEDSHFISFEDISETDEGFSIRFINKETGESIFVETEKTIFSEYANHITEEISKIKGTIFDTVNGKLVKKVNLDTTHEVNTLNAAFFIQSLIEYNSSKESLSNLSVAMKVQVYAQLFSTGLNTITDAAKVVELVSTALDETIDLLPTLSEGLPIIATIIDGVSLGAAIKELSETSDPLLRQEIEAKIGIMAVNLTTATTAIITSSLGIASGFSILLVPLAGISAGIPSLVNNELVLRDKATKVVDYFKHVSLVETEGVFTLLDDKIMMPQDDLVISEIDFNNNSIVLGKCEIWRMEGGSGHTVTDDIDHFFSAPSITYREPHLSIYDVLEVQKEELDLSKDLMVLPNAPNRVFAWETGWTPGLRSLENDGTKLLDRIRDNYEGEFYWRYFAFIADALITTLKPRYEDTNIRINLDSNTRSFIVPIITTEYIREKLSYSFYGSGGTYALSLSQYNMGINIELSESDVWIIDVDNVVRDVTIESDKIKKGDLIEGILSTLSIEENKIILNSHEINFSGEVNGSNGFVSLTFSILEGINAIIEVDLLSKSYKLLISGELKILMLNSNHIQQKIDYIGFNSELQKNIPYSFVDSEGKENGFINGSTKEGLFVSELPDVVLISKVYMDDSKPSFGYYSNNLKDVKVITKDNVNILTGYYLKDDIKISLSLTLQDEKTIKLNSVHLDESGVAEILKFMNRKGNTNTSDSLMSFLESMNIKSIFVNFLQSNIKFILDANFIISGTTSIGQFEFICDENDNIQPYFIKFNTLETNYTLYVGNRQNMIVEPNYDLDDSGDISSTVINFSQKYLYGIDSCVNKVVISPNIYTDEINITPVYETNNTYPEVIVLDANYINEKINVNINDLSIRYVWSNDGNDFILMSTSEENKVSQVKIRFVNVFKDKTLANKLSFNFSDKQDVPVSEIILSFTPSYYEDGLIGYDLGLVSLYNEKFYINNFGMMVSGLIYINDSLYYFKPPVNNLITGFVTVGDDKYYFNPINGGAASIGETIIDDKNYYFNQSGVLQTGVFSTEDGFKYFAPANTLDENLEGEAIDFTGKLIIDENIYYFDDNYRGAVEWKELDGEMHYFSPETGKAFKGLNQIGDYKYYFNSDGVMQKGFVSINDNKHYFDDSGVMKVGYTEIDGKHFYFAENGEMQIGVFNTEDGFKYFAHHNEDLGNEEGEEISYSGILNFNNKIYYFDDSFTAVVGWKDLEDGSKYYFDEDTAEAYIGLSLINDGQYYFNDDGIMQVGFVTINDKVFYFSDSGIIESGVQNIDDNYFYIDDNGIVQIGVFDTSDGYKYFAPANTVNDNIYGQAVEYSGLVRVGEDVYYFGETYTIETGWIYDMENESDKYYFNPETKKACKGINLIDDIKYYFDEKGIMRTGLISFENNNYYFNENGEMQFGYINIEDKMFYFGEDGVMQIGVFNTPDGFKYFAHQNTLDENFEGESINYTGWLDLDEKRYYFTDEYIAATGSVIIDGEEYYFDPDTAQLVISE
# Mtb BioA inh – M. tuberculosis BioA enzyme inhibitors, primary screen, biochemical, plate reader, single point, HTS; 7,8-diaminopelargonic acid synthase BioA (Mycobacterium tuberculosis); purified M. tuberculosis BioA enzyme; inhibition, % at 9.99 µM; 360,000 compounds, 0.096% hits; AID 602481, 2012; in the data active = inhibition above about 40%
# Yp Topo-I inh – Yersinia pestis topoisomerase I inhibitors, primary screen, biochemical, cleavage product accumulation, plate reader, single point. DNA topoisomerase I (Yersinia pestis CO92). Y. pestis Topo-I cleavage product accumulation. activity, % at 10 µM. 360,000 compounds, 0.064% hits. AID 504884, 2011; in the data active = activity above about 50%, passing the limit was not always enough
# RN4220 kill – growth inhibition of S. aureus RN4220, primary screen, OD600; 16 h; 330,000 compounds, 0.33% hits; AID 1259311, 2017; inhibition, % (concentration not given with the values); in the data active = inhibition above about 85%;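 also: plate controls were untreated cells for no effect and reference antibiotic for full effect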
# ugtP null kill – growth inhibition of ugtP-null S. aureus, primary screen, RN4220 ugtP deletion, OD600 | 16 h | growth inhibition, % (no concentration beside the values) | 330,000 compounds, 0.54% hits | AID 1259309, 2017; in the data active = growth inhibition above about 68%;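 also: plate controls were untreated wells for no effect and antibiotic for full effect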
# * marks the source's active call; other numbers are inactive results; x = no result shown.
SMILES,Mtb hypoxia inh,TcdB inh,Mtb BioA inh,Yp Topo-I inh,RN4220 kill,ugtP null kill
CN(CC(=O)Nc1ccc(F)cc1)C(=O)COC(=O)Cc1cccs1,-8.0,-0.1,-2.8,1.3,1.6,2.8
CC1CC(C)CN(S(=O)(=O)c2ccc(C(=O)Nc3nnc(-c4cccs4)o3)cc2)C1 (centres undefined),0.9,x,-0.8,5.1,99.7*,100.2*
Cc1ccccc1S(=O)(=O)N=C(c1ccccc1)N(C)C,5.8,x,x,x,1.8,2.6
Cc1ccc(Nc2c(-c3ccccn3)nc3cccc(C)n23)cc1,24.8,1.6,1.2,15.2,100.7*,100.4*
CN1CC(=O)N/C1=N\C(=O)Nc1ccc(O)cc1,14.8,13.0*,-0.3,6.1,3.9,7.1
O=[N+]([O-])c1ccc(O)c(C2=NNC(c3ccccc3F)C2)c1 (centres undefined),13.7,-0.2,-0.4,4.7,91.8*,93.8*
CCN1C(=O)c2cccc3c(S(=O)(=O)Nc4nc(C)cs4)ccc1c23,x,x,2.8,-1.1,28.0,95.4*
COc1ccc(OCC(=O)NC(=S)Nc2ccc(N3CCOCC3)c(Cl)c2)cc1,38.1*,x,-1.2,-6.9,-2.3,7.2
COC(=O)C1=C(C)N(c2cc(C)cc(C)c2)/C(=C/c2ccc(O)cc2)C1=O,1.2,2.6,x,3.4,88.7*,59.9
O=C(NN=Cc1cccc(C(F)(F)F)c1)c1cc2c(s1)-c1ccccc1CC2,x,x,x,x,-8.9,4.6
NC(=O)CC(NC(=O)c1ccccc1)c1ccc(NCCc2ccc(F)cc2)c([N+](=O)[O-])c1 (centres undefined),10.6,10.1*,0.9,0.7,4.4,0.0
S=c1[nH]c(-c2ccccc2)cs1,x,17.3*,x,-3.4,x,x
COC(=O)c1ccc(C23CC4(C2)C(CN(Cc2ccc(-c5ccccc5)cc2)C4c2ccccc2)C3c2ccc(C(F)(F)F)cc2)cc1 (centres undefined),-0.9,x,x,x,0.6,-3.9
COCC1=C(C(=O)OC(C)OC(=O)OC(C)C)N2C(=O)[C@@H](NC(=O)/C(=N\OC)c3csc(N)n3)[C@H]2SC1 (some centres undefined),x,1.1,-2.0,11.3,x,x
O=C(COc1c(Br)cc(Br)c2cccnc12)N1CCc2ccccc2C1,9.2,2.3,1.9,57.2*,11.0,-13.9
Cc1ccc(NC(=O)CCC(=O)N/N=C/c2cc([N+](=O)[O-])ccc2O)cc1,x,x,-2.2,-0.1,x,x
Cc1ccc(Cl)cc1N1CCN(C(=O)c2ccc(CS(=O)Cc3ccc(Cl)cc3)o2)CC1 (centres undefined),6.2,2.4,4.1,36.0,-8.0,96.4*
CCCOc1ccc(C2=CC(=O)CC(c3ccc(OC)cc3)C2)cc1 (centres undefined),13.5,x,x,x,3.5,58.8
Cn1c(SCc2nnc(-c3ccccc3)o2)nc2ccccc21,2.4,13.0*,x,6.8,9.2,-1.4
CCn1nc(-c2cccs2)nc2c(=O)n(C)c(=O)nc1-2,3.6,x,4.4,-6.6,99.0*,99.9*
O=c1cc(-c2ccc(Cl)cc2)oc(=O)[nH]1,9.0,1.8,x,3.0,5.0,-0.9
NC(=O)C1CC2(CC(c3cccc(NC(=O)CC(c4ccccc4)c4ccccc4)c3)=NO2)CN1C(=O)CC(c1ccccc1)c1ccccc1 (centres undefined),-5.5,x,x,x,-4.6,-2.2
Oc1c(Cl)c(Cl)c2ncccc2c1Cl,3.8,0.6,x,0.8,25.0,5.1
Cc1cc(C(C)(C)C)ccc1OCCCCN1CCCC1,8.7,x,x,-2.8,-3.0,33.3
Cc1cc(C)n2nc(SCC(=O)N3CCC4(CC3)OCCO4)nc2n1,1.9,x,5.4,0.2,4.0,6.8
SMILES,Mtb hypoxia inh,TcdB inh,Mtb BioA inh,Yp Topo-I inh,RN4220 kill,ugtP null kill
Cc1cccc(N2CCN(C(=O)c3ccc(CS(=O)Cc4cccc(Cl)c4)o3)CC2)c1C (centres undefined),-0.7,1.8,1.3,39.1,-1.1,90.4*
CCCc1nc2c(ccc3ccccc32)cc1CC,4.1,0.0,-0.4,0.9,-0.7,83.1*
O=C(Nc1nnc(-c2cccs2)o1)c1cccc(C(F)(F)F)c1,-0.7,-0.5,-0.7,2.2,99.7*,100.0*
Cc1cc(C)cc(C(=O)NC(=S)Nc2ccc3c(c2)OCCO3)c1,-1.6,0.3,x,18.7,5.8,92.7*
CCCCNC(=O)c1c(O)c2cccc3c2n(c1=O)CCC3,7.9,x,1.4,0.6,-10.7,-1.4
NCCCn1c(C(=O)c2ccc(Cl)cc2)c2ccc([N+](=O)[O-])cc2[n+]1[O-],22.9,0.5,-0.3,-11.9,30.6,21.1
Cc1cc(O)ccc1NC(=O)c1ccccc1,4.6,12.1*,x,1.9,2.8,2.6
CCOC(=O)C1C2COc3ccc(C)cc3C2N2C(=O)c3cc(C)ccc3NC(=O)[C@@]12C (some centres undefined),8.5,x,x,x,1.3,-2.8
CN(CC(=O)Nc1ccc(Cl)c(C(F)(F)F)c1)CC(=O)NC1CCCCC1,8.2,x,0.7,5.7,2.7,-9.7
Cn1c(SCc2ccccc2)nc(N)c(N=O)c1=O,15.2,0.3,4.4,-2.4,-3.6,95.1*
Cc1ccc(N=C2NC(=O)CS2)cc1,4.3,x,-0.2,-2.1,4.6,11.2
CN1/C(=C/C=C/c2n(C)c3cc([N+](=O)[O-])c([N+](=O)[O-])cc3[n+]2C)C(C)(C)c2ccccc21,x,12.5*,11.7,-17.5,x,x
CCn1nc(C)c(Br)c1C(=O)Sc1ccccc1Cl,0.8,0.3,0.6,5.0,19.7,86.8*
COC(=O)c1ccc2c(c1O)C(=O)c1ccccc1C2=O,10.4,x,x,-17.1,96.9*,97.1*
C[C@@]12C(=O)N(c3ccc(Cl)cc3)C(=O)N1C1c3ccccc3OCC1C2c1ccccc1 (some centres undefined),5.9,x,x,x,9.8,-14.8
NC(=O)c1ccc(NC(=O)CSc2nnc(C3CC3)n2C2CC2)cc1,4.5,12.1*,2.1,-4.1,5.8,2.7
CC1(C)c2[nH]c3ccccc3c2CC2C(=O)N(c3cc(F)ccc3F)C(=O)N21 (centres undefined),-1.4,x,x,x,5.3,-0.4
Oc1ccc(-c2cccc(-c3ccc(O)cc3)n2)cc1,12.9,x,x,5.8,98.1*,99.1*
COc1ccc(C=NNC(=O)c2[nH]nc3c2CCc2ccccc2-3)cc1OC,1.6,x,x,x,15.3,-4.0
Clc1ccc2nc(-c3ccccc3)c(Cc3ccccc3)n2c1,x,3.3,-0.8,45.0,x,x
O=C(Nc1ccccc1)C1=CC(c2csc3ccccc23)CC(OCc2ccc(CO)cc2)O1 (centres undefined),9.0,x,x,x,-4.2,1.2
O=C(O)c1ccc(/C=N/NC(=S)NCCN2CCOCC2)cc1,x,10.6*,-1.5,1.2,x,x

# Bioassay records deposited in PubChem by several laboratories.
